What is called AC50 is the concentration giving half of the maximal activity seen.

Several values for one entry are separate records, joined by “and”; a condition that tells them apart may be missing. Equal values may be shown once. Records with an inconclusive call do not appear. Activity calls are given as the source filed them. Rule for the calls: active = hit-call score of the fitted dose curve at least 0.9, where 1 is the maximum; inconclusive = response in the unintended direction; inactive = score below 0.9.

The results in this text go back to PubChem BioAssay (EPA / NIEHS).

Chain of Cellular tumor antigen p53 (Homo sapiens) (P04637 whole entry, looked up, the tested form may be a part): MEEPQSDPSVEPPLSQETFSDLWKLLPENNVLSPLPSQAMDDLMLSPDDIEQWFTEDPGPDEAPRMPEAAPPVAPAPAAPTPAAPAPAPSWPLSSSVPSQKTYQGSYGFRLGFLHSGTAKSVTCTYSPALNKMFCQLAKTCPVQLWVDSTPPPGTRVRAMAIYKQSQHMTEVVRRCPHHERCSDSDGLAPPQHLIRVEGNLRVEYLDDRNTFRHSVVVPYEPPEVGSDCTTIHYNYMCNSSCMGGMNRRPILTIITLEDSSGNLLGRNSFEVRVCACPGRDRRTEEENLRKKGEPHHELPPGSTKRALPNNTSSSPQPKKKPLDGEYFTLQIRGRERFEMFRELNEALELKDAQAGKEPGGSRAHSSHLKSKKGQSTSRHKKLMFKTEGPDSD

This test addresses Cellular tumor antigen p53 (Homo sapiens) (UniProt P04637). The test is described as follows: TOX21_p53_BLA_p4_ratio: Tox21 HCT-116 p53 Agonism Beta-lactamase Assay, Ratio, Phase 4 (AID 2283601). An excerpt:
TOX21_p53_BLA_p4 is a cell-based, single-readout assay that uses HCT116, a human intestinal cell line, […] in a 1536-well plate.TOX21_p53_BLA_p4_ratio is an assay readout measuring reporter gene via receptor activity and designed using inducible reporter (beta lactamase induction) detected with GAL4 b-lactamase reporter gene. The signal is derived from the ratio of cleaved (ch2) to uncleaved (ch1)reporter gene substrate used as the measure of target activity.Data from the assay component TOX21_p53_BLA_p4_ratio was analyzed into 1 assay endpoint. This assay endpoint, TOX21_p53_BLA_p4_ratio, was analyzed in the positive analysis fitting direction relative to DMSO as the negative control and baseline of activity. Using a type of inducible reporter, gain-of-signal activity can be used to understand changes in the reporter gene as they relate to the gene TP53. Furthermore, this assay endpoint can be referred to as a primary readout, because this assay has produced multiple assay endpoints where this ratio serves a reporter gene function to understand target activity. To generalize the intended target to other relatable targets, this assay endpoint is annotated to the DNA binding intended target family, where the subfamily is tumor suppressor.
Thawing Method: Place 14 mL of pre-warmed thaw medium into a 15 mL of conical tub. Remove the vial of cells to be thawed from liquid nitrogen and thaw rapidly by placing at 37C in a water bath with gentle agitation for 1-2 minutes. Decontaminate the vial by wiping with 70% ethanol before opening in a biological safety cabinet. Transfer the vial contents drop-wise into 14 mL of thaw medium in a sterile 15-mL conical tub. Centrifuge cells at 900 rpm for 4 minutes and resuspend in thaw medium. Transfer contents to the T75 tissue culture flask containing Thaw Medium and place flask in a humidified 37C/5% CO2 incubator. Switch to growth medium at first passage.Propagation Method: Aspirate medium, rinse once in DPBS, add 0.25% Trypsin/EDTA and swirl to coat the cell evenly. Add an equal volume of Growth Medium to inactivate Trypsin after 2-3 minutes incubation at 37C. Centrifuge cells at 900 rpm for 4 minutes and resuspend in growth medium. Cell should be passage or fed at least twice a week.Assay Protocol: Harvest cells from culture in growth medium and resuspend in assay medium. 2.2 Dispense 4000 cells/5 uL/well into 1536-well black/clear bottom plates using a Multidrop dispenser. After the cells were incubated at 37C for 5 hours, 23 nL of compounds dissolved in DMSO were transferred to the assay plate by a PinTool resulting in a 217-fold dilution. Incubate the plates for 16 hours at 37C, 5% CO2. Add 1 uL of 6X LiveBLAzer FRET B/G (CCF4-AM) Substrate Mixture to each well using a BioRAPTR dispenser and incubate the plates at room temperature for 2 hours. Measure fluorescence intensity at 460 and 530 nm emission and 405 nm excitation by an Envision detector. Data is expressed as the ratio of 460nm/530nm emissions. Add 4 uL of Cell-titer Glo to each well using BioRAPTR and incubate the plates at room temperature for 2 hours. Measure fluorescence intensity by a VewLux plate reader.
Take `CCCCCC/C=C/CCCCCCCC(=O)O`: the result was inactive.

For the compound `CCCCC(CC)COC(=O)c1ccc(N(C)C)cc1` (stereo not given), the result was inactive.

Regarding `O=C1C=CC(=O)N1c1ccc(Cc2ccc(N3C(=O)C=CC3=O)cc2)cc1`, the AC50 was 68 µM (active).

For the compound `CC(=O)CCC(C)C`, the outcome was inactive.

Regarding `Cc1ccc(O)c(-n2nc3ccccc3n2)c1`, the outcome was inactive.

With `C=CCOC(=O)CC(C)C`, the result was inactive.

Turning to `CCC(C)CO` (stereo not given), the outcome was inactive.

As for `CC(C)(C)C(=O)C1C(=O)c2ccccc2C1=O`, the outcome was inactive.

For `CC(C)Nc1ccc(NC(C)C)c2c1C(=O)c1ccccc1C2=O`, the outcome was inactive.

On to `Cc1ccc([N+](=O)[O-])c(C)c1`, for which the result was inactive.

In the case of `OCC1CCCO1` (stereo not given), the result was inactive.

Take `F[Si-2](F)(F)(F)(F)F`: the result was inactive.

Turning to `CCC(Cc1c(I)cc(I)c(N)c1I)C(=O)O` (stereo not given), the outcome was inactive.

Take `O=C1c2c(O)ccc(Nc3ccc(CCO)cc3)c2C(=O)c2c([N+](=O)[O-])ccc(O)c21`: the result was inactive.

In the case of `CCOC(=O)CCC(C)=O`, the result was inactive.

On to `CO[Si](CCCOCC1CO1)(OC)OC` (stereo not given), for which the result was inactive.

As to `COC(=O)c1ccc(C=O)cc1`, the result was inactive.

Take `O=C1C=CC(=O)N1c1ccccc1`: the AC50 was 77.5 µM (active).

`CC(C)CC=C(C=O)c1ccccc1`: the result was inactive.

For `CCCCOC(=O)[C@H](C)O`, the result was inactive.

Consider `CCN=C1C=CC(=C(c2ccc(N(CC)CC)cc2)c2ccc(N(CC)CC)cc2)c2ccccc21`, for which the AC50 is 50 µM (active).

With `O=C(c1ccccc1)c1ccc(O)cc1O`, the result was inactive.

Take `Cc1cc(O)c(C(C)(C)C)cc1C(C)(C)C`: the AC50 is 44.8 µM (active).

With `CCC/C=C/CO`, the outcome was inactive.

As for `CC(O)C#CC(C)O` (stereo not given), the result was inactive.

On to `CCCCCCCC/C=C\CCCCCCCC(=O)N(C)CC(=O)O`, for which the AC50 was 83.7 µM (active).

With `CSc1ccc(Cl)cc1`, the result was inactive.

Regarding `Cc1cc(=O)[nH]c(C(C)C)n1`, the outcome was inactive.

Regarding `C[C@]12CC[C@H]3C(=CCc4cc(O)ccc43)[C@@H]1CCC2=O`, the result was inactive.

For the compound `CC(C)OC(=O)COc1ccc(Cl)cc1Cl`, the result was inactive.

In the case of `O=S(=O)(O)c1ccc(Cl)cc1`, the result was inactive.

Take `CCN=c1cc2oc3cc(NCC)c(C)cc3c(-c3ccccc3C(=O)OCC)c-2cc1C`: the half-maximal activity concentration (AC50) is 35.8 µM (active) and 44.5 µM (active).

In the case of `CCCCCCCCn1sc(Cl)c(Cl)c1=O`, the outcome was inactive.

For `CC(C)OC=O`, the outcome was inactive.

For the compound `CCCCCCCCCCCCCCCCC`, the outcome was inactive.

For the compound `CCOC(=O)C1CC(=O)C(=C(O)C2CC2)C(=O)C1` (stereo not given), the outcome was inactive.

In the case of `CCC(=O)OC(C)c1ccccc1` (stereo not given), the outcome was inactive.

Regarding `CCc1cc(Cc2cc(CC)c(N)c(CC)c2)cc(CC)c1N`, the outcome was inactive.

In the case of `Cc1ccc2c(c1)OCC(=O)CO2`, the result was inactive.

As to `Brc1nc2ccccc2s1`, the result was inactive.
